This passage reports Potency results from PubChem BioAssay (NCATS).

Results filed as inconclusive are left out. Activity calls are given as the source filed them. Calls follow the shape of the dose curve; as a rule, active = well fitted curve in the direction sought with a large enough effect; inconclusive = small, poorly fitted or top-dose-only effect, or another doubt; inactive = no such curve, though single readings can be large; an effect the other way counts as inactive or inconclusive.

Assay [1] in a line: NS1 protein of Zika virus - qHTS assay to identify small molecule inhibitors in human HEK 293 cells (AID 1347053). Also: nearly all actives have a fitted effect of over 55% in size. An outline of the steps: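 HEK 293 cells, seeded 20 h at 37 C, were pretreated with compound 1 h, then infected with ZIKV MR766 (MOI = 0.5) for 24 h. NS1 was read by TR-FRET with two anti-NS1 antibodies, normalized to uninfected and infected wells.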
In general terms: In qHTS, concentration-response curves come from the screen itself.

Assay [2] can be described thus: qHTS of pediatric cancer cell lines to identify multiple opportunities for drug repurposing: Primary screen for TC32 cells (AID 1347089). Also: nearly all actives have a fitted effect of over 60% in size. In a few lines: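 In the primary qHTS, MIPE compounds were tested at 11 concentrations (0.78 nM to 46 µM) and NPC compounds at 8 (0.59 nM to 46 µM) on TC32 cells for 48 h. CellTiter-Glo luminescence gave viability.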
Assay [3] can be described thus: qHTS of pediatric cancer cell lines to identify multiple opportunities for drug repurposing: Primary screen for A673 cells (AID 1347092). Also: nearly all actives have a fitted effect of over 45% in size. In a few lines:
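48 h compound exposure, A673, 500-1,000 cells/well, 37 degrees C/5% CO2. MIPE: 11-point, 0.78 nM-46 µM; NPC: 8-point, 0.59 nM-46 µM (final). Readout CellTiter-Glo luminescence after 15 min RT.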

Assay [4] in a line: qHTS of pediatric cancer cell lines to identify multiple opportunities for drug repurposing: Primary screen for SK-N-MC cells (AID 1347093). In a few lines: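 Metabolically active cells were quantified by ATP-dependent luminescence (CellTiter-Glo, 15 min at room temperature) following 48 h treatment. Cells had been plated at 500-1,000 per well and settled for 5 h beforehand.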

The nature of assay [5]: qHTS of pediatric cancer cell lines to identify multiple opportunities for drug repurposing: Primary screen for SJ-GBM2 cells (AID 1347091). An outline of the steps: (§1)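 Cell viability, CellTiter-Glo luminescence; 500-1,000 cells/well, 8- or 11-point titration, 48 h compound exposure at 37 degrees C, 5% CO2. Controls: DMSO neutral, bortezomib 2.3 µM final as positive.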
A short description of assay [6]: qHTS of pediatric cancer cell lines to identify multiple opportunities for drug repurposing: Primary screen for DAOY cells (AID 1347090). Also: nearly all actives have a fitted effect of over 55% in size. In a few lines:
as §1
Potency is read from the fitted curve at half-maximal effect.

For `Cc1cncc2cccc(S(=O)(=O)N3CCCN(C(=O)CN)C[C@@H]3C)c12`, the Potency entry in assay [1] is “inactive”. For the same compound, the Potency in assay [2] was 10.4 µM (active); in assay [3], 14.8 µM (active).

Consider `COC(=O)C1C2CC3c4[nH]c5cc(OC)ccc5c4CCN3CC2CC(OC(=O)c2cc(OC)c(OC)c(OC)c2)C1OC` (stereo not drawn), for which the Potency result in assay [1] and in assay [2] was “inactive” in each case. The Potency in assay [4] is 3.72 µM (active).

In the case of `COc1cccc2c1C(=O)c1c(O)c3c(c(O)c1C2=O)C[C@@](O)(C(=O)CO)C[C@@H]3O[C@H]1C[C@H](N)[C@H](OC2CCCCO2)[C@H](C)O1` (stereo partly drawn), the Potency in assay [1] was 2.96 µM (active); in assay [2], 3.7 µM (active); in assay [5], 1.18 µM (active); in assay [3], 2.35 µM (active); in assay [4], 0.833 µM (active).

As for `C[C@]12C=CC(=O)N[C@@H]1CC[C@H]1[C@H]3CC[C@@H](C(=O)Nc4cc(C(F)(F)F)ccc4C(F)(F)F)[C@@]3(C)CC[C@@H]12`, the Potency result in assay [1], in assay [2], in assay [6] and in assay [4] was “inactive” each time.

Turning to `N#CNC(=NCCCCCCOc1ccc(Cl)cc1)Nc1ccncc1`, the Potency result in assay [1] is “inactive”. Moreover, the Potency in assay [2] is 0.0033 µM (active); in assay [6] it was 14.8 µM (active); in assay [3], 0.0023 µM (active); in assay [4], 0.0033 µM (active).

Take `C[C@@H](Oc1ccc2[nH]nc(C=Cc3cnn(CCO)c3)c2c1)c1c(Cl)cncc1Cl`: in assay [1], the Potency result is “inactive”. The Potency is 18.6 µM (active) in assay [2], 18.7 µM (active) in assay [3] and 7.43 µM (active) in assay [4].

In the case of `CCc1nc(-c2cccc(C)c2)c(-c2ccnc(NC(=O)c3ccccc3)c2)s1`, the Potency in assay [1] was 10.5 µM (active); in assay [5] it was 18.7 µM (active); in assay [3], 23.5 µM (active); in assay [4] it was 29.6 µM (active). Further, the Potency entry in assay [2] is “inactive”.

In the case of `CCOC(=O)N1CCN([N+]([O-])=NOc2ccc([N+](=O)[O-])cc2C#N)CC1`, the Potency was 2.96 µM (active) in assay [1], 3.7 µM (active) in assay [2], 1.18 µM (active) in assay [3] and 10.5 µM (active) in assay [4].
